Screens deposited in PubChem BioAssay by National Center for Advancing Translational Sciences (NCATS).
Sampled rows, rich in hits. Any-hit rate of the full collection: about 3.1%.
mIDH1 inhibitor – qHTS for Inhibitors of mutant isocitrate dehydrogenase 1 (IDH1): qHTS | IDH1-R132H enzyme, NADPH consumption, diaphorase/resazurin fluorescence | Potency, µM (highest dose often 76.6 µM), for the others: at the highest dose activity change, negative = inhibition, usual class: inhibitors | 390,000 compounds, 0.093% hits; also: % is scaled to controls: 0 for no effect and ±100 for the full control effect; nearly all actives have a fitted effect of over 65% in size
Target sequence (O75874 whole entry R132H, stated change not applied): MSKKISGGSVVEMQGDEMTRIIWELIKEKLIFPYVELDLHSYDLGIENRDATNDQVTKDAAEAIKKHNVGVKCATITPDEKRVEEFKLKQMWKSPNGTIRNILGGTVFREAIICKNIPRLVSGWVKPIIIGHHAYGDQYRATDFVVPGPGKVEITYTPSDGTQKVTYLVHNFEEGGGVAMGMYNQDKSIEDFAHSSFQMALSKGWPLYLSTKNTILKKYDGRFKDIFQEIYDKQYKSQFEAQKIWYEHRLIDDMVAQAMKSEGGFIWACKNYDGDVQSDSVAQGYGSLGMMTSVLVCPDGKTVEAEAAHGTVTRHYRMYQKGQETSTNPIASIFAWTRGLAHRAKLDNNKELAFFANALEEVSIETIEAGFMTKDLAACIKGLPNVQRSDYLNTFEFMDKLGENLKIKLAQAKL
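IDH1-R132H (0.5 ug/mL dispensed) in pH 7.5 Tris buffer was preincubated 30 min with compound, then given a substrate mix of 0.016 mM NADPH and 2 mM alpha-KG for 80 min at room temperature; remaining NADPH was read by diaphorase/resazurin fluorescence.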
Mito fusion act – qHTS Assay for Small Molecule Inhibitors of Mitochondrial Division or Activators of Mitochondrial Fusion; S. cerevisiae fusion-defective mutant growth rescue, CellTiterGlo 48 h; Potency, µM (series often up to 46.1 µM), inactives show top-dose growth rescue (activation), actives largely listed as activators; 320,000 compounds, 0.23% hits; also: % of control where 0% means no effect; nearly all actives have a fitted effect of over 45% in size
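Yeast fusion mutant, YPEG (non-fermentable carbon), compound, 48 h at 37C non-permissive; CellTiterGlo added, 10 min RT, luminescence read. Rescued growth = division inhibition.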
TrxR1 substrate – qHTS Assay for Substrates of Mammalian Selenoprotein Thioredoxin Reductase 1 (TrxR1): qHTS | Thioredoxin reductase 1, cytoplasmic (Rattus norvegicus), O89049 | purified TrxR1 substrate turnover, NADPH consumption readout | Potency, µM (highest dose often 114 µM), without a hit: top-dose activity change, negative = substrate turnover | 390,000 compounds, 0.01% hits | AID 588456, 2011; also: % is scaled to controls: 0 for no effect and ±100 for the full control effect; nearly all actives have a fitted effect of over 50% in size
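Rat TrxR1, dispensed at 90 nM, was prereduced with 400 uM NADPH (final) for 5 min at ~22 deg C, then incubated with compound 15 min before 400 uM selenite. A first-read NADPH fluorescence drop versus no-compound background flagged substrates.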
rTrxR1 inhibitor – qHTS Assay for Inhibitors of Mammalian Selenoprotein Thioredoxin Reductase 1 (TrxR1): qHTS. recombinant rTrxR1, NADPH fluorescence consumption, selenite substrate. Potency, µM (highest dose often 114 µM), inactives show at the top dose activity change, negative = inhibition, usual class: inhibitors. 390,000 compounds, 1% hits. AID 588453, 2011; also: % is scaled to controls: 0 for no effect and ±100 for the full control effect; nearly all actives have a fitted effect of over 65% in size
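Rat TrxR1 (90 nM in the dispensed reagent) was pre-reduced with 400 uM NADPH for 5 min at room temperature, then incubated with compound for 15 min. After 400 uM selenite was added, NADPH fluorescence (Ex 340/Em 450 nm) was followed for 8 min.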
A549 viability – Nrf2 qHTS screen for inhibitors: counterscreen for cytotoxicity; A549 ARE-Fluc cells, CellTiter-Fluor viability, 18-24 h; 390,000 compounds, 0.16% hits; AID 504648, 2011; Potency, µM (doses to about 46 µM), for the others: at the top dose activity change, negative = cytotoxicity, most hits filed as inhibitors; also: % is scaled to controls: 0 for no effect and ±100 for the full control effect
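A549 ARE-Fluc cells in 5% FBS OPTI-MEM, 5000 cells/well, rested 2 h then exposed to compounds in concentration-response for 18-24 h at 37 °C. Viability by CellTiter-Fluor fluorescence (Ex 405/Em 525) after 30 min; luciferase luminescence (BugLite, 15 min, RT) read afterwards.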
Nrf2 block – Nrf2 qHTS screen for inhibitors. 360,000 compounds, 2.1% hits. AID 504444, 2011. Potency, µM (titrated, usually from 46 µM), for the others: top-dose activity change, negative = inhibition, hits mostly inhibitors. A549 ARE-Fluc reporter, luciferase luminescence, 18-24 h; also: % is scaled to controls: 0 for no effect and ±100 for the full control effect; nearly all actives have a fitted effect of over 60% in size
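A549 ARE_Fluc cells, 5000/well, 5% FBS OPTI-MEM; compounds in dose-response, 18-24 h at 37 °C/5% CO2; CellTiter-Fluor viability read (Ex 405/Em 525), then BugLite luciferase luminescence = Nrf2 activity.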
Active calls of the source: *; ? = inconclusive; . = no result shown; ! = a repeat was not active; [ ] = another dose, or the depositor's remark. Calls follow the shape of the dose curve; as a rule, active = well fitted curve in the direction sought with a large enough effect; inconclusive = small, poorly fitted or top-dose-only effect, or another doubt; inactive = no such curve, though single readings can be large; an effect the other way counts as inactive or inconclusive. Potency is read from the fitted curve at half-maximal effect.

SMILES | mIDH1 inhibitor | Mito fusion act | TrxR1 substrate | rTrxR1 inhibitor | A549 viability | Nrf2 block
O=C1NC(=S)N(c2ccccc2)C(=O)/C1=C/c1ccco1 | -16% | -2% | -6% | 20µM* | -16% | ?
Clc1ccc(C[n+]2c(-c3ccccc3)cc(-c3ccccc3)cc2-c2ccccc2)cc1 | 0% | -23% | 26% | 17% | ? | 21µM*
O=C(O)c1cc[c]([Hg][Cl])cc1 | 7% | ? | 12%[57.1 µM] | 0.35µM* | -4% | 15%
O=[N+]([O-])c1ccc(-[n+]2c(-c3ccccc3)cc(-c3ccccc3)cc2-c2ccccc2)cc1 | -11% | -3% | -13% | -4% | 0% | 14%
COC(=O)C1=C(c2ccc(F)cc2OCc2ccccc2)C[C@@H]2CC[C@H]1N2C(=O)NCCOc1ccc(OC)cc1 | 6% | 20% | -7%[57.1 µM] | 25%[57.1 µM] | -12% | 23µM*
CN(Cc1ccccc1)C(=O)Cn1c(=O)oc2cc(S(=O)(=O)NCc3ccccc3)ccc21 | 14% | 2% | 4% | 10% | -5% | 18µM*
O=C(CN1CCCC2CCCCC21)c1ccc(I)cc1 (configuration not stated) | . | . | 1% | -31% | . | .
COc1ccc(NC(=O)CCc2nc(C3=CCN(Cc4cccc(Cl)c4)CC3)no2)cc1OC | 4% | . | -1%[57.1 µM] | 14%[57.1 µM] | 0% | .
CC(C)C[C@H]1C(=O)N2CCC[C@H]2[C@]2(O)O[C@](NC(=O)[C@@H]3C=C4c5cccc6[nH]c(Br)c(c56)CC4N(C)C3)(C(C)C)C(=O)N12 (some centres not stated) | 9% | 2% | -2% | 15% | -1% | ?
Cc1cccn2c(=O)c3c(nc12)N1CCC(Cc2ccccc2)CC1C1(C3)C(=O)N(C)C(=O)N(C)C1=O (configuration not stated) | -10% | 18µM* | 28% | 27% | -30% | ?
O=C1NC(=O)N(c2ccccc2)C(=O)/C1=C/c1coc2ccc(O)cc2c1=O | 6% | 0% | -2% | 22µM* | -3% | -2%
O=C(CCl)Nc1nccs1 | -1% | -7% | 0% | 13µM* | -12% | ?
C[C@@H]1O[C@@H](O[C@H]2C[C@@H](O)[C@]3(CO)[C@H]4[C@H](O)C[C@]5(C)[C@@H](C6COC(=O)C6)CC[C@]5(O)[C@@H]4CC[C@]3(O)C2)[C@H](O)[C@H](O)[C@H]1O (some centres not stated) | 15% | 2% | -3% | -13% | ? | 0.41µM*
O=C1NCc2c1c1c3ccccc3[nH]c1c1[nH]c3ccccc3c21 | . | . | -17% | -34% | -21% | ?
CCC(=NCc1cc(OC)cc(OC)c1)c1c(O)n(C)c(=O)n(C)c1=O | 5% | 5% | -3%[57.1 µM] | 6% | ? | 23µM*
COc1ccccc1C(=O)Nc1ccc2nc(SCC(=O)N3CCCc4ccccc43)sc2c1 | 4% | . | 3% | 31% | -6% | 18µM*
O=C(NCCSc1c(-c2ccc(F)cc2)[nH]c2ccccc12)c1ccc(S(=O)(=O)N2CCOCC2)cc1 | 15% | . | 4% | 19% | -9% | ?
COc1ccc(/C=C2/C(=O)NC(=S)N(C3CC3)C2=O)cc1CN1C(=O)c2ccccc2C1=O | -3% | -4% | -1% | ? | 2% | 11%
COc1ccc(OCC#CCN2CCNCC2)cc1 | 0% | 2% | -10% | -30% | 15% | 5%
CN(C)c1ccc(/C=C/c2cc[n+](C)c3ccccc23)cc1 | 12% | 5% | 5%[11.4 µM] | ? | 16µM* | 8.2µM*
COc1nc(NC2CCCCC2)nc(NC(C)(C)C)n1 | 2% | . | -5%[57.1 µM] | -12%[57.1 µM] | -2% | ?
CCCCn1c(N)c(C(=O)OCCOC)c2nc3ccccc3nc21 | -3% | -5% | 52%[57.1 µM] | 1%[57.1 µM] | 10% | 0%
O=C1NC(=O)N(Cc2ccc(F)cc2)C(=O)/C1=C\c1ccc([N+](=O)[O-])s1 | 7% | 3% | -11% | 40µM* | -18% | -9%
C[N+](C)(C)CC#CCOC(=O)Nc1cccc(Cl)c1 | -12% | -33% | 13%[57.1 µM] | 2.7µM* | -8% | -9%
Cc1ccccc1NC(=NCCCN1CC1)Nc1ccccc1C | 6% | . | 9%[11.4 µM] | 16%[11.4 µM] | 13µM* | -19%
SMILES | mIDH1 inhibitor | Mito fusion act | TrxR1 substrate | rTrxR1 inhibitor | A549 viability | Nrf2 block
O=c1[nH]c(=S)n(-c2cccc(Cl)c2)c(O)c1/C=N/N1CCOCC1 | -4% | -1% | -19% | ? | -1% | -1%
COc1ccc(C(=O)C2CCCN(Cc3cnc(C)s3)C2)c(OC)c1 (configuration not stated) | 6% | 4% | -13%[57.1 µM] | ? | -7% | 21µM*
Cc1c(C(=O)NCCC2=CCCCC2)oc2ccc(S(=O)(=O)N3CCC4(CC3)OCCO4)cc12 | -3% | 19% | -3% | 11% | -16% | 7.3µM*
Cc1ccccc1C(=O)Nc1sc2c(c1C(=O)O)CCC(C(C)(C)C)C2 (configuration not stated) | 2% | . | -8% | -10% | -19% | 3.7µM*
CCc1ccccc1NC(=O)C1CCCN(c2ncnc3onc(C)c23)C1 (configuration not stated) | -6% | . | -1% | 9% | -13% | ?
COc1ccc(C(=O)O)cc1OC | -7% | . | 4% | 10% | 1% | -1%
NCCc1cc(O)c(O)cc1O | 16% | . | -9% | 56µM* | ? | ?
COc1ccc(NC(=O)CCn2cnc3onc(-c4ccc(F)cc4)c3c2=O)cc1OC | 13% | . | -10% | ? | -14% | 23µM*
CCOC(=O)Cn1c(=O)oc2cc(S(=O)(=O)N3CCN(c4ccccc4F)CC3)ccc21 | 10% | . | -4% | 2% | ? | 3%
Cn1c(C(=O)NCCOc2ccccc2Cl)cc(=O)n(C)c1=O | 14% | 5% | -4%[57.1 µM] | 41%[57.1 µM] | 0% | -11%
COc1ccccc1N1CCN(C(=O)c2cc3c(-c4ccccc4F)nn(C)c3s2)CC1 | 0% | . | 5% | 18% | -1% | ?
C[C@@H]1O[C@@H](O[C@@H]2C=C3CC[C@@H]4C(CC[C@]5(C)[C@@H](c6ccc(=O)oc6)CC[C@]45O)[C@@]3(C)CC2)[C@H](O)[C@H](O)[C@H]1O (some centres not stated) | -15% | -4% | 6%[57.1 µM] | 4%[57.1 µM] | ? | 0.023µM*
